# High-throughput results deposited in PubChem by several laboratories.
# Shown are actives, neighbours in structure and some others; about 6.9% of the full set was active somewhere.
# CSC inhib – cancer stem cell inhibition; cancer stem cell-like cells viability, luminescence; inhibition, % at 7.5 µM; 1.1% of 300,000 active; in the data active means inhibition above about 75%; tested in HMLE shEcad cells
# MPTP block – inhibitors of mitochondrial permeability transition pore | isolated mouse mitochondria, Ca2+ swelling absorbance, 30 min | inhibition, % at 10 µM | 1.4% of 360,000 active | AID 602449;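 active means inhibition of 50% or more, scaled per plate between neutral and stimulator controls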;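 further: 0% = DMSO wells given calcium and 100% = 1 mM EGTA wells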
# Mdm2-MdmX inh – disrupts the human Mdm2-MdmX interaction | SaOS-2 split-luciferase Mdm2/MdmX complementation, luminescence | inhibition, % at 8 µM | 3% of 330,000 active;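 active means inhibition of at least 50% at 8 µM in the primary screen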
# Target sequence (O15151 whole entry, looked up): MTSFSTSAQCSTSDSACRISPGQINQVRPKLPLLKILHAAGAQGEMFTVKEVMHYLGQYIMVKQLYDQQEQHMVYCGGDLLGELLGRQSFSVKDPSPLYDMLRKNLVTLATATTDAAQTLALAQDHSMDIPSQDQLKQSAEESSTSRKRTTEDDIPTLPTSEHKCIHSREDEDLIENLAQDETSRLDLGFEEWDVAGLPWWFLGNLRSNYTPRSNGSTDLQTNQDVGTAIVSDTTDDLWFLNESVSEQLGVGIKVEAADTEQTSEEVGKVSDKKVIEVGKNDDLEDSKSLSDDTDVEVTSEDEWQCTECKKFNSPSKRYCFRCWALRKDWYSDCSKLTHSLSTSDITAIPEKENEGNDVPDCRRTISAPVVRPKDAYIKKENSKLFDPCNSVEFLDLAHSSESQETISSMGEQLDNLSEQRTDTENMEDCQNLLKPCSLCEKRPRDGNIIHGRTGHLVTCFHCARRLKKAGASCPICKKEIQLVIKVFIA
# Target sequence (Q00987 whole entry, looked up): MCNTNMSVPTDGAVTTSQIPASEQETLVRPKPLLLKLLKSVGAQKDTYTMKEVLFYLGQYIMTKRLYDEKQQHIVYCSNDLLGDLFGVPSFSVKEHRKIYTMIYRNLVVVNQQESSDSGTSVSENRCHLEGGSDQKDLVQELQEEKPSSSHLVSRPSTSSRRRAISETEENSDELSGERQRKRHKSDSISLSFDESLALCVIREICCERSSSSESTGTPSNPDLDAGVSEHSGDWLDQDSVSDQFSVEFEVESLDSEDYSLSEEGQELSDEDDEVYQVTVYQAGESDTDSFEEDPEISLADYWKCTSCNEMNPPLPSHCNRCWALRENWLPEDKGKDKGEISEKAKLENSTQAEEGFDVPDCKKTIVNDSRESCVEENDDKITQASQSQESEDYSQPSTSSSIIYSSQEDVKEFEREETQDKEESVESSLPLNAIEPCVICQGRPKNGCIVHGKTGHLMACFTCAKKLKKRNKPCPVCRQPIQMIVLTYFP
# GRIN3A LBD mod – modulates the human NR3A ligand-binding domain; NR3A LBD differential scanning fluorimetry, Tm shift; 0% = protein alone, 100% = glycine-bound protein; Tm shift relative to glycine control, % at 25 µM; 2.5% of 340,000 active;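 active means melting temperature shift of at least 10% of the positive control shift, at one fixed dose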
# Beta apoptosis – blocks beta cell apoptosis | INS-1E cytokine-induced death, ATP luminescence, 48 h; percent of positive-control rescue, neutral wells zero | protection from apoptosis, % (test concentration not listed) | 0.8% of 300,000 active;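 active means Every replicate reaches about 75%, or at least half do and their mean reaches it too, limit read from the data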;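 further: 0% = cytokine-treated negative control wells and 100% = positive control rescue; higher means more ATP so stronger rescue from cytokine killing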
# SKKanGAS inh – blocks kanamycin growth of S. pyogenes SKKanGAS strain; BacTiter-Glo, 6 h; inhibition, % at 7.5 µM; 1.3% of 300,000 active;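 active means mean replicate score, as percent of positive control median, at least 50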;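 further: strain carries kanamycin resistance gene driven by streptokinase promoter and grows in 40 µg/ml kanamycin; loss of luminescence reflects streptokinase promoter inhibition or plain growth inhibition; 0% = median of DMSO wells and 100% = positive control at its reference dose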
# MPTP counter – mitochondrial membrane potential, counter-screen; 78% of 5,000 active; isolated mitochondria, Rhodamine 123 fluorescence; AID 624504; shares compounds with MPTP block; inhibition, % at 10 µM; in the data active means inhibition above about 22%;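 further: 0% = DMSO vehicle and 100% = positive control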
# MPTP swell DR – dose response confirmation of mitochondrial permeability transition pore inhibitors; IC50, µM; 58% of 780 active; isolated mitochondria swelling, absorbance; shares compounds with MPTP block; in the data active means IC50 below about 20 µM
# MPTP counter DR – counter-screen for mitochondrial permeability transition pore inhibitors, dose response; 49% of 780 active; IC50, µM; shares compounds with MPTP block; AID 651564; isolated mitochondria counterscreen, fluorescence read-out; in the data active means IC50 below about 80 µM
# The depositor's hits bear a star; i = inactive; . = not tested or not shown.
SMILES,CSC inhib,MPTP block,Mdm2-MdmX inh,GRIN3A LBD mod,Beta apoptosis,SKKanGAS inh,MPTP counter,others
Nc1cc(C(=O)c2ccccc2)ccc1[N+](=O)[O-],-13,0,18,0,-9,16,.,
CC1CCCCC1NC(=S)NC(=O)c1sc2ccccc2c1Cl (centres undefined),0,11,9,-2,-2,5,.,
CC1(CCc2ccc3c(c2)OCO3)NCCc2c1[nH]c1ccccc21 (centres undefined),-11,0,31,-1,-10,6,.,
CCCCNC(=O)C1(C)CCN1C(=O)c1cncc(Br)c1 (centres undefined),.,0,.,.,.,.,.,
CN(C)c1cc(Nc2ccc(O)cc2)c([N+](=O)[O-])c2nonc12,11,0,-3,0,-3,-1,.,
CC1(C(=O)NCc2ccco2)Cc2c(-c3ccc(C(N)=O)cc3)ccnc2O1 (centres undefined),.,-1,.,.,.,.,.,
O=C(NCc1ccc(Cl)s1)C1CCC(=O)N(CCc2ccccn2)C1 (centres undefined),4,-1,-19,-1,-4,0,.,
Oc1c(Cl)cc(Cl)cc1C1=NNC(c2ccc(Cl)cc2)C1 (centres undefined),.,68*,.,-1,.,.,30*,
O=S(=O)(Nc1cc(Cl)ccc1-n1cncn1)c1cc(Br)ccc1Br,.,66*,44,22*,31,.,93*,
O=S(=O)(NCC(Nc1ccc(Cl)cc1)c1ccccc1)c1ccc(Cl)cc1 (centres undefined),52,87*,6,28*,6,10,85*,
Nc1ccc(N(CCO)CCO)cc1,3,4,4,2,-1,7,.,
CO/N=C/NC(=O)N1OC[C@@H]2COc3ccc4ccccc4c3[C@@H]21,-18,4,22,-1,-1,3,.,
O=C(COc1ccc(Cl)cc1Cl)NC(=S)Nc1ccccc1C(=O)O,-5,.,-15,.,-10,15,.,
CCC(CO)NCc1ccc(OCC(=O)Nc2cccc(C(F)(F)F)c2)c(OC)c1 (centres undefined),-1,58*,1,-3,0,-3,-14,MPTP swell DR=17*;MPTP counter DR=>80
COc1ccc(CN(C)Cc2c(O)ccc3cc(Br)ccc23)cc1OC,-9,68*,19,-1,-1,6,50*,
CCOC(=O)c1c(C)[nH]c(C(=O)OCC(=O)NCc2ccc(OC)c(OC)c2)c1C,8,1,3,3,3,.,.,
Cc1cc(C)nc(SCC(=O)Nc2ccnc3ccccc23)n1,11,97*,38,-5,102*,4,98*,
Cc1cccnc1NC(=S)Nc1ccc(Cl)c(Cl)c1,29,90*,-33,-12,0,40,97*,
Cc1ccc(/C=C2/SC(=S)N(CCC(=O)N3CCN(C)CC3)C2=O)cc1,53,79*,48,2,-54,-1,5,MPTP swell DR=>100;MPTP counter DR=>80
COc1cc(/C=C/C(=O)c2ccc(F)cc2)cc(OC)c1OC,9,1,0,-2,-20,-4,.,
COC(/C(=N/O)c1ccc(Cl)cc1)c1ccccc1 (centres undefined),6,68*,10,-5,100*,10,76*,
O=C(CCCCN1CCCCC1)c1ccc2c(c1)Cc1ccccc1-2,-9,95*,1,-16,44,13,81*,
Cn1nc(CC(=O)Nc2ccc(N3CCN(C(=O)OC(C)(C)C)CC3)cc2)c2ccccc2c1=O,-1,101*,11,3,3,16,74*,
COC(=O)CC1C(=O)NCCN1C(=O)c1ccc(Cl)cc1 (centres undefined),29,-1,5,-1,0,7,.,
Fc1ccc(CNC(=S)Nc2ccc(Cl)cc2Cl)cc1,-6,100*,13,-9,0,10,106*,
SMILES,CSC inhib,MPTP block,Mdm2-MdmX inh,GRIN3A LBD mod,Beta apoptosis,SKKanGAS inh,MPTP counter,others
CCC(=O)c1ccc(OCC(=O)OCC(=O)c2c(N)n(C)c(=O)n(C)c2=O)cc1,3,2,17,1,-1,.,.,
COc1cc2[nH]c(C)c(-c3ccccc3)c(=O)c2cc1Cl,.,0,.,.,.,.,.,
CN1CCN(c2ccccc2NC(=O)c2ccc(OCc3ccccc3)cc2)CC1,-7,78*,27,-2,1,.,-10,MPTP swell DR=9.4*;MPTP counter DR=>80
O[C@H]1CN(Cc2cccs2)[C@@H](c2ccccc2)C[C@@H]1n1cc(C2CC2)nn1,.,-1,.,.,.,.,.,
Cc1nc(C(=O)Nc2cc(F)cc(Cl)c2)sc1C1(C)CC(c2ccccc2)=NO1 (centres undefined),12,-2,20,-12,-1,9,.,
O=C(Nc1nnc(Cc2ccccc2)s1)c1cccs1,21,1,-20,-1,3,8,.,
CC(Sc1nnc(Cc2ccccc2)o1)C(=O)Nc1ccccc1[N+](=O)[O-] (centres undefined),-7,-2,4,0,-2,.,.,
COc1ccc(NCC(=O)Nc2ccc(C#N)cc2)cc1Cl,-11,76*,-15,8,8,6,84*,
COc1ccccc1Nc1nc(-c2c(C)nc3ncccn23)cs1,.,71*,.,-2,.,0,50*,
CCNC(=S)NNC(=O)c1ccc(OC)cc1,-11,0,2,-3,1,0,.,
O=C(Nc1ccc(F)cc1)Nc1cccc(Br)c1,31,89*,17,43*,11,0,91*,
O=C(Nc1cc(F)ccc1F)N1CCN(c2ccnc3cc(Cl)ccc23)CC1,1,59*,23,0,12,-3,36*,
CC(=O)CCc1ccc(OCC(O)CNCCOc2ccc(C)cc2)cc1 (centres undefined),-9,74*,-25,-3,0,0,-9,MPTP swell DR=i;MPTP counter DR=>80
COC(=O)c1scc(C)c1NC(=O)c1ccccc1F,-2,-2,12,1,-1,-7,.,
COCCN(C(=O)COc1ccccc1C#N)c1c(N)n(Cc2ccccc2)c(=O)[nH]c1=O,-2,-2,-1,1,-1,2,.,
C/C(CC(=O)Nc1cc(C)ccn1)=N\NC(=O)c1ccc(C(C)(C)C)cc1,-14,-1,-5,1,-14,-9,.,
